Inconclusive results are not listed. Where a call stands in place of a potency, no number is given. Activity calls are given as the source filed them. The call rests on the fitted dose curve.
system: estrogen-related receptor alpha (ERRalpha) with PGC-1alpha coactivator, human; assay: qHTS assay to identify small molecule antagonists of the estrogen related receptor signaling pathway with the pleiotropic PPARgamma coactivator (PGC) (AID 1224821); conditions: ERR/PGC reporter cell line, luciferase, antagonist mode; series mostly up to 46.1 µM; further: nearly all actives have a fitted effect of over 50% in size
From the text: National Center for Advancing Translational Sciences [NCATS]
NIH Chemical Genomics Center [NCGC]
U.S. Environmental Protection Agency [EPA]
National Institutes of Environmental Health Sciences [NIEHS]
National Toxicology Program [NTP]
U.S. Food and Drug Administration [FDA]
Estrogen related receptors (ERRs), the first orphan nuclear receptors discovered, play an important role in the control of cellular energy metabolism. ERRs are required for high-energy production in response to the environmental challenges. The pleiotropic PPARgamma coactivator (PGC) is a major partner of ERR and a key regulator in energy homeostasis. Together they have been implicated in the etiology of metabolic disorders such as Type 2 diabetes and metabolic syndrome. ERR-alpha was also identified as an adverse marker for breast cancer progression; ERR-alpha-positive tumors have a poor prognosis. To screen and to identify environmental compounds that perturb the ERR and PGC/ERR signaling pathways could provide valuable information for potential therapeutic or preventive measures in the treatment of metabolic disease. For identifying PGC/ERR antagonists, PGC/ERR cell line (provided by NTP) has been used to screen LOPAC library.
Tox21 Assay Protocol Summary:
The PGC/ERR cells were dispensed at 2,000 cells/5 ul/well in 1536-well white plates using a Multidrop dispenser. After the assay plates were incubated at a 37 C/5% CO2 incubator for 6 hours, 23 nL of compounds dissolved in DMSO, positive and negative controls or DMSO only was transferred to the assay plate by a pin tool. The plates were incubated at 37 C for 18 hours. 4 ul/well of One-Glo reagent was added into the assay plates using a Flying Reagent Dispenser. After 30 min incubation at room temperature, the luminescence intensity in the plates was measured using a ViewLux plate reader.
Potency means the concentration at half of the fitted maximal effect.

Compound	Potency
c1ccc(C2(c3ccccc3)CC2C2=NCCN2)cc1 (stereo not given)	inactive
O=c1ccc2[nH]cc(C3=CCNCC3)c2[nH]1	inactive
C[C@H](Cc1ccc2c(c1)OC(C(=O)O)(C(=O)O)O2)NC[C@H](O)c1cccc(Cl)c1	inactive
CC(C)NC(C)Cc1ccc(I)cc1 (stereo not given)	inactive
CCCN(CCC)[C@H]1CCc2c(F)ccc(O)c2C1	inactive
O=C1CCCN1CC#CCN1CCCC1	inactive
c1ccc2c(N3CCNCC3)cccc2c1	inactive
CNCCc1c[nH]c2ccc(O)cc12	inactive
CC1(C(=O)O)C2CCC(O2)C1(C)C(=O)O (stereo not given)	inactive
CC(C)[C@H]1CN[C@H](C(=O)O)[C@H]1CC(=O)O	inactive
O=C1/C(=C/c2ccccc2)C[C@@]2(O)[C@H]3Cc4ccc(O)c5c4[C@@]2(CCN3CC2CC2)[C@H]1O5	2200 nM (active)
Oc1ccc2c3c1O[C@H]1c4[nH]c5ccccc5c4C[C@@]4(O)C(C2)N(CC2CC2)CCC314 (stereo not given in full)	inactive
C[C@H](N)Cc1cccc(C(F)(F)F)c1	inactive
CC(=O)NBr	inactive
CC(=O)OCC1=C(C(=O)[O-])N2C(=O)[C@@H](NC(=O)CCC[C@@H](N)C(=O)[O-])[C@H]2SC1.[Zn+2]	inactive
C[N+]1(C)CCc2cc3c(cc2[C@H]1[C@@H]1OC(=O)c2c1ccc1c2OCO1)OCO3	inactive
CN1CCc2cccc(Cl)c2CC1	inactive
COC(=O)N1CCN(C(=O)Cc2ccc(Cl)c(Cl)c2)C(CN2CCCC2)C1 (stereo not given)	inactive
CCCCCN(C)CCC(O)(P(=O)(O)O)P(=O)(O)O	inactive
Cc1[nH]c2ccc(O)cc2c1CCN	inactive

Compound	Potency
C#CCOC(=O)C1=CCCN(C)C1	inactive
CCCN(CCC)[C@@H]1CCc2ccc(O)cc2C1	inactive
N[C@@H](Cn1oc(=O)[nH]c1=O)C(=O)O	inactive
CN1CCC(c2c[nH]c3ccc(O)cc23)CC1	inactive
NCC(CP(=O)(O)O)c1ccc(Cl)cc1 (stereo not given)	inactive
COc1cc(OC)c(OC)cc1C=O	inactive
NCc1cc(=O)[nH]o1	inactive
COc1ccc2[nH]cc(CCN)c2c1	inactive
O=C(O)[C@@H]1CCN1	inactive
Cn1cnc(CCN)c1	inactive
CCCCCCCCCCCCCC(=O)O[C@@H]1[C@@H](C)[C@@]2(O)[C@@H](C=C(CO)C[C@@]3(O)C(=O)C(C)=C[C@@H]23)C2C(C)(C)[C@@]21OC(C)=O (stereo not given in full)	inactive
NC(CCP(=O)(O)O)C(=O)O (stereo not given)	inactive
CC(C)(O)[C@@H]1[C@H]2OC(=O)[C@@H]1[C@]1(O)C[C@H]3O[C@]34C(=O)O[C@H]2[C@]14C (tested in a mixture with another compound)	inactive
CC(C)CC(NP(=O)(O)O[C@@H]1O[C@@H](C)[C@H](O)[C@@H](O)[C@H]1O)C(=O)NC(Cc1c[nH]c2ccccc12)C(=O)O (stereo not given in full)	inactive
COc1cc(C(O)CN)ccc1O (stereo not given)	inactive
Nc1ccc(CCN2CCN(c3cccc(C(F)(F)F)c3)CC2)cc1	inactive
Clc1ccc(N2CC3CCC(C2)N3)nn1	inactive
Cc1sc2ccccc2c1CC1=NCCN1	inactive
CCCN(CCC)[C@@H]1CCc2cccc(O)c2C1	inactive
CCOC(=O)c1ncn2c1[C@@H]1CCCN1C(=O)c1cc(OC)ccc1-2	inactive

Reference: PubChem BioAssay (Tox21)
